# The panel holds about 83,000 compounds, 20% with a hit somewhere; the sample as a whole holds those more often.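 Growth was measured after 48 h exposure to one concentration of compound in 96-well plates. Values under 10 count as active.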 Values without a mark were called inactive. Activity calls are given as the source filed them.
# Tested on: MDA-MB-468 breast
# Test: NCI-60 one-dose screen, 48 h (100 = growth as untreated, 0 = no growth, -100 = all killed)
# Conditions: 10 µM unless noted
row,Structure (SMILES),growth
1,COc1ccc2nc(NC(=O)c3cc(-c4ccc(F)cc4)n4nc(-c5ccccc5)cc4n3)sc2c1,103%
2,NC(N)=N/N=C/c1ccc(Br)cc1,8.33% (active)
3,CC1=NN(c2ccc(S(=O)(=O)O)cc2Cl)C(=O)C1,107%
4,O=c1n(CC2CO2)c(=O)n(CC2CO2)n1CC1CO1 (stereo not given),25.6%
5,CN(C)S(=O)(=O)c1ccc(-c2nc(C(Cl)Cl)nc3cc(-c4ccc(F)cc4)nn23)cc1,-46.2% (active)
6,CC(Nc1c(C#N)cnc2ccc(-c3cnc(N)nc3)cc12)c1ccccc1 (stereo not given),-9.18% (active)
7,O=C1OC(c2ccc(-c3ccccc3)cc2)=C/C1=C/C=C/c1ccccc1,99.7%
8,O=C1C=Cc2ncccc2C1=O,64.5%
9,CCN(CC)CCCC(C)Nc1cnc(C(=O)Nc2cccc3ccc(OC)nc23)cn1 (stereo not given),79.1%
10,O=S(=O)(Nc1ccc(-c2nc(-c3cccc(O)c3)c(-c3ccnc(Br)c3)[nH]2)cc1)c1ccccc1,-3.6% (active)
11,CCN(CC)CCOc1ccc2c(-c3ccccc3)c(-c3ccc(OC)cc3)c(=O)oc2c1,44.5%
12,O=C1Nc2cc(-c3cccc([N+](=O)[O-])c3)ccc2/C1=C/c1ccc[nH]1,-7.17% (active)
13,O=C(Nc1cccc(Cl)c1)c1cc(Cl)ccc1O,-1.28% (active)
14,O=C(/C=C/c1ccccc1)c1c[nH]c2ccccc2c1=O,-52.7% (active)
15,CN(C)S(=O)(=O)n1cnc([C@@H]2[C@@H]3C(=O)OC[C@@H]3C[C@]23N=CN(Cc2ccccc2)C3=O)c1,97.2%
16,O=C(/C=C\c1ccc2c(c1)OCO2)/C=C/c1ccc2c(c1)OCO2,20.3%
17,CCOC(=O)C(CCC(C)C)C(=O)OCC,105%
18,CC(C)(C)c1ccc(C(=O)N/N=C/c2ccc(O)cc2O)cc1,-32.5% (active)
19,COc1ccccc1NC(=O)Nc1ccc(-c2nc3ccccc3o2)cc1,101%
20,CC(C)NCCCCCNc1cc(O)cc2cccnc12,18.6%

row,Structure (SMILES),growth
1,CCCCSc1ccc2nc(-c3ccc(OCCCN=C(N)N)cc3)cn2c1,35.6%
2,Cc1cc(C)cc(C(=O)Nc2cccc(C#Cc3cccc4[nH]nc(N)c34)c2)c1,43%
3,CC(C)(C)CC(C)(C)c1ccc(OCCOCC[N+](C)(C)Cc2ccccc2)cc1,-81.8% (active)
4,CNC(=O)c1cc(Oc2ccc3nc(NC(=O)c4ccc(CN5CCCN(C)CC5)c(C(F)(F)F)c4)sc3c2)ccn1,8.05% (active)
5,COc1cc2c3c(n(C4CCNCC4)c(=O)c2cc1OC)-c1cc2c(cc1C3=O)OCO2,-81% (active)
6,CNC1=CC(=O)c2c(C(=O)OC)c(C)[n+]([O-])c(C)c2C1=O,34.7%
7,Cc1ccc2nc(N)nnc2c1,102%
8,Cn1c(N)c(N=O)c(=O)[nH]c1=O,115%
9,COc1cccc(NC(=O)c2cccc(C3CCc4c(cc(OC)c(OC)c4OC)O3)c2)c1 (stereo not given),71.5%
10,CS(=O)(=O)c1nccc(-c2c(-c3cccc(OCCN4CCOCC4)c3)nc3sccn23)n1,37.6%
11,O=C(/C=C/c1ccccc1)Nc1ncc(Cc2ccccc2)s1,29.7%
12,COc1ccc2c(c1)C/C(=C\c1cc(-c3cc(OC)c(OC)c(OC)c3)n[nH]1)C2=O,68.8%
13,COC(=O)/C=C\C(=O)OC,112%
14,[O-]c1c[n+](-c2ccc(Cl)cc2)no1,98.7%
15,Cc1cc(-c2ccc(Cl)cc2)n(Cc2nnc(SCC(=O)Nc3ccc(S(N)(=O)=O)cc3)n2-c2ccc([N+](=O)[O-])cc2)n1,78.6%
16,O=C(Nc1ccc(Cl)cc1)Nc1ccc(Oc2nncc3ccccc23)cc1,-76.2% (active)
17,CC1CN(/N=C/c2ccc([N+](=O)[O-])o2)C(=N)O1 (stereo not given),89.6%
18,Cc1ccccc1C1CC(=O)c2ccccc2C1C (stereo not given),83%
19,Cc1cccc(CNc2c3ccccc3nc3ccccc23)c1,-0.391% (active)
20,Fc1ccc2c(-c3cncn3CCc3ccccc3)c[nH]c2c1,74.6%

# Reference: PubChem BioAssay (NCI)
